Assay outcomes from PubChem BioAssay.
CHX counter = counter-screen hit for Shiga toxin inhibitors, cycloheximide; AID 2314; 300,000 compounds, 12% hits; max response, %; cell reporter, cycloheximide protein synthesis inhibition counterscreen; in the data active = max response mostly above about 13%, no sharp cut-off; inactive = mostly below about 14%; also: read at 38.3 µM for the half of the compounds with a filed dose; 0% is about no effect
Pf growth 48h = P. falciparum growth inhibition at 48 hours (one generation). Potency, µM (highest dose often 28.7 µM), for the others: at the top dose activity change, negative = inhibition, usual class: inhibitors. P. falciparum luciferase growth in erythrocytes, 48 h. AID 504832. 310,000 compounds, 5.9% hits; also: potency is read from the fitted curve at half-maximal effect; % is scaled to controls: 0 for no effect and ±100 for the full control effect
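Growth was read as firefly luciferase luminescence after a 48 h, 37 C, 5% CO2 exposure of compounds to reporter-bearing P. falciparum cultures (0.1% parasitemia, 2% hematocrit final) in Albumax-supplemented RPMI 1640.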
Pf growth 96h = P. falciparum growth inhibition at 96 hours | P. falciparum luciferase reporter growth, 96 h | Potency, µM (doses to about 28.7 µM), inactives show at the highest dose activity change, negative = inhibition, most hits filed as inhibitors | 320,000 compounds, 6.9% hits | AID 504834; also: potency is read from the fitted curve at half-maximal effect; % is scaled to controls: 0 for no effect and ±100 for the full control effect
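Erythrocytes infected with luciferase-expressing P. falciparum were dispensed at 2% hematocrit and 0.05% parasitemia (final), then incubated with compounds 96 hours at 37 C in 5% CO2. Luminescence after detection reagent addition reported growth.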
Shiga inhibitor = blocks Shiga toxin action in Vero cells. Vero cells, Shiga toxin protein synthesis inhibition reporter. inhibition, % at 38.7 µM. 290,000 compounds, 9.2% hits; in the data active = inhibition mostly above about 28%, no sharp cut-off; inactive = mostly below about 43%; also: 0% is about no effect
NS1 inh = influenza NS1 inhibition | Potency, µM (titrated, usually from 46.1 µM), for inactives: at the top dose activity, positive = more growth | 270,000 compounds, 0.4% hits; calls by dose curve; also: potency is read from the fitted curve at half-maximal effect; actives are rising curves; nearly all actives have a fitted effect of over 50% in size
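Recovery from NS1-induced slow growth read by OD600 in budding yeast switched to galactose assay medium (pH 6.0, -URA) at 1:100 dilution. Compound 23 nl per well; the matching strain lacking NS1 serves as control.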
Starred values were filed as active, the others as inactive; ? = inconclusive; / = not tested or not shown; [ ] = dose if it differs, or a comment. A selection: hits, their analogues and other compounds. The true share with any hit is near 21%. Unless noted, calls follow the shape of the dose curve; as a rule, active = well fitted inhibition curve with a large enough effect; inconclusive = small, poorly fitted or top-dose-only effect, or another doubt; inactive = no such curve, though single readings can be large or run the other way.

SMILES	CHX counter	Pf growth 48h	Pf growth 96h	Shiga inhibitor	NS1 inh
COCCn1c(SCC(=O)Nc2cc(C)cc(C)c2)nnc1C(C)C	0	-5%	39%	-4	-4%
CC(C)N(Cc1nccn1C)C(=O)c1ccc2oc(Cc3ccccc3)nc2c1	1	?	3%	13	0%
COc1ccc(CNC(=O)c2coc(=O)c3ccccc23)cc1	10	-10%	?	28	/
CNCC(=O)Nc1ccc(OC(F)(F)F)cc1	5	-4%	15%	-7	/
CC(C)=N/N=C1/NC(=O)C(CC(=O)Nc2cc(Cl)ccc2C)S1 (configuration not stated)	-3	?	0%	-9	?
Cc1sc2nc(CSc3cccc(C(F)(F)F)c3)[nH]c(=O)c2c1C	-4	-3%	-24%	-6	5%
CC(=O)C(Cc1cccc(F)c1)(Cc1cccc(F)c1)C(C)=O	2	-4%	-43%[5.75 µM]	-6	-3%
Cc1c(NS(=O)(=O)c2ccccc2F)c(=O)n(-c2ccccc2)n1C	-6	3%	13%	3	10%
NC(=O)c1ccc2nc(NC(=O)c3ccc(N)cc3)sc2c1	20*	81%	12µM*	33*	/
Cc1ccc(-c2ccc(C(=O)NCCCNC(=O)c3cnccn3)o2)cc1Cl	9	?	-1%	6	-2%
CNS(=O)(=O)c1cc(-c2nnc(Nc3ccc(CC(N)=O)cc3)c3ccccc23)ccc1C	-2	7.4µM*	30%	-4	-73%
O=C(CSc1nc2c(cnn2-c2ccc(F)cc2)c(=O)[nH]1)N1N=C(c2cccs2)CC1c1ccc(F)cc1 (configuration not stated)	-3	?	9.3µM*	-18	5%
N#CCC(=O)Nc1ccc(C(=O)OCC(=O)C23CC4CC(CC(C4)C2)C3)cc1	/	13µM*	?	/	/
CC(=O)Nc1cccc(/C(C)=N/NC(=O)c2ccc(CN3CCOCC3)cc2)c1	10	24%	11%	10	/
OC(COCc1ccco1)CN1CCN(C(c2ccccc2)c2ccccc2)CC1 (configuration not stated)	-4	10µM*	6.6µM*	-3	-10%
O=C(Nc1nc(-c2ccc(Oc3ccccc3)cc2)cs1)C1=COCCO1	5	-6%	-25%	-12	4%
CCCc1ccccc1OCCNC(C)=O	-2	-16%	8.3µM*	-4	5%
CC(CCc1ccccc1)NC(=O)CN1CCN(Cc2ccc(Cl)cc2)C1=O (configuration not stated)	-6	/	22%	-10	1%
COc1cccc(/C=N/Nc2nc(N3CCCC3)nc(N3CCCC3)n2)c1O	3	?	-17%	23	-8%
CC(C)CNC(=O)COC(=O)c1ccc(F)cc1Cl	28*	14%	17%	52*	/
Cc1ccc(NC(=O)N2CCCC2)cc1Cl	38*	60%	0%	84*	/
Cc1ccccc1CSc1nnc(-c2ccco2)n1Cc1ccco1	-2	0%	0%[5.75 µM]	15	-110%
COc1ccc(/C(O)=C2/C(=O)C(=O)N(CCCN(C)C)C2c2ccccc2)cc1Cl (configuration not stated)	-5	0%	17%	-12	-4%
CCC(C)C(=O)Nc1ccc(OC)cc1OC (configuration not stated)	-3	/	10%	-1	-6%
Cc1cc(C)c(Nc2ncnc(N)n2)c(C)c1	-1	?	11%	-7	2%
O=C(CN1CCCC1)Nc1ccc(Br)cc1[N+](=O)[O-]	27*	41%	?	/	0%
C/C(=N\NC(=O)c1cccs1)c1c(O)cc(C)oc1=O	51*	25%	?	84*	-39%
COc1ccc(S(=O)(=O)Nc2cc3[nH]c(=O)oc3cc2C)cc1	1	17%	8.3µM*	-8	7%
COc1ccc(CC(=O)Oc2cc(C)[nH]c(=O)c2[N+](=O)[O-])cc1	6	39%	32%	-1	2%
COC(CNC(=O)c1cccc(-n2c(=S)[nH]c3cc(Cl)ccc3c2=O)c1)OC	-4	-5%	?	14	4%
